High-throughput results (PubChem)
PMK inhibit: S. pneumoniae PMK inhibitors, primary screen, biochemical, mevalonate pathway, pilot trial included; 0.49% of 65,000 active; purified PMK, PK/LDH-coupled NADH absorbance 340 nm; phosphomevalonate kinase (Streptococcus pneumoniae D39); inhibition, % at 10 µM;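 active = top-ranked compounds by inhibition in the single 10 µM screen, taking a fixed number of the strongest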;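 also: 0% = full reaction with DMSO carrier and 100% = background rate without enzyme reaction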
NADH enzymes: inhibitors of PK/LDH coupling enzymes, profiling panel, artefact control, biochemical, MLSMR library; coupled PK/LDH NADH assays, four targets; AID 774, 2007; IC50, µM (doses to about 10 µM), inactives show top-dose inhibition; 0.02% of 65,000 active;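 active = single-dose screening hits from any of four coupled enzyme assays that gave an IC50 when retested across doses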;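 also: the DPM-DC format reads NADH fluorescence rather than 340 nm absorbance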
MK inhibit: S. pneumoniae MK inhibitors, primary screen, biochemical, PK/LDH-coupled NADH absorbance; inhibition, % at 10 µM; mevalonate kinase [Streptococcus pneumoniae D39]; 0.48% of 65,000 active; purified MK, PK/LDH-coupled NADH absorbance 340 nm;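 active = ranked among the strongest by inhibition in the single 10 µM screen, a fixed top-ranked set picked for dose follow-up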
DPM-DC inhibit: S. pneumoniae DPM-DC inhibitors, primary screen, biochemical, PK/LDH-coupled NADH fluorescence; calls only at 10 µM; purified DPM-DC; diphosphomevalonate decarboxylase (Streptococcus pneumoniae D39); 0.49% of 65,000 active;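 active = the 320 compounds with the highest percent inhibition in the single-dose primary screen, excluding strongly autofluorescent ones, cut at about 32% in these data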;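 also: kinetic rate of NADH fluorescence loss reporting ADP formed by the decarboxylase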
A340 absorber: compound light absorbance at 340 nm, profiling panel, artefact control, biochemical, MLSMR library, data from PS, PMK, MK assays | compound absorbance at 340 nm, fold over control | AID 708, 2007 | fold change at 10 µM | 65,000 tested, under 10 active;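 active = at 10 µM dose, initial 340 nm absorbance at least 2 fold that of control wells; inactive = change under 2 fold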;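 also: initial absorbance extrapolated from kinetic A340 decline of NADH oxidation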
Autofluor 339: intrinsic fluorescence of library compounds, ex339/em460 – biochemical, MLSMR library, data from DPM-DC assay, artefact control, profiling panel; compound autofluorescence, ex339/em460 nm, NADH buffer; stronger effect = higher value; 1 = no-compound wells, NADH background; fluorescence fold increase at 10 µM; 5.5% of 65,000 active;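 active = at 10 µM, mean starting fluorescence two-fold or more over control wells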;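 also: signal is the first read of a kinetic run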
* marks the source's active call; other numbers are inactive results; i = inactive; . = no result shown; + = active, no number; [ ] = dose if it differs, or a comment. The list is not random: actives were taken first. Their share in the collection is about 6.5%.

SMILES	PMK inhibit	NADH enzymes	MK inhibit	DPM-DC inhibit	A340 absorber	Autofluor 339
COc1ccc(-c2cc(C(F)F)n3ncc(C(=O)N4CCSCC4)c3n2)cc1	8	12%	15	.	1.2	3.5*
Cc1cccn2c(=O)c3cc(C(=O)NCCCn4ccnc4)n(C)c3nc12	13	13%	12	.	1.1	5*
O=C(NCc1ccc2c(c1)OCO2)C1CCN(c2ncccn2)CC1	11	4%	0	i	1	1.4
CCC(=O)N(Cc1ccco1)c1nc(-c2ccccc2)cs1	27*	9%	0	i	1	1
O=C(Cc1ccc(Cl)cc1)NCC(=O)N1CCCC1	0	9%	24	i	1	1.1
CCCCc1cc(=O)oc2c(CN(C)C)c(O)c(Cl)cc12	0	3%	5	.	1.2	2.3*
O=C(COc1ccc(Cl)cc1)Nc1ccc2oc(-c3ccncc3)nc2c1	13	9%	4	.	1	4.8*
CCOC(=O)CCn1cc(F)c(=O)n(Cc2ccccc2)c1=O	6	4%	7	i	1	1.1
CCc1c(C)c2cc(Cl)c(O)c(CN(CC)CC)c2oc1=O	6	6%	6	.	1.1	3.7*
c1ccc(-n2c(Sc3cnccn3)nnc2-c2cccs2)cc1	10	2%	0	i	0.99	1.1
CC1CCN(S(=O)(=O)c2ccc3c(c2)c(=O)c(C(=O)N2CCCCC2)cn3C)CC1	9	5%	6	i	1.1	1.1
O=C(NCC1CCCO1)C1CC(c2ccc(Cl)c(Cl)c2)=NO1 (stereo unspecified)	3	3%	4	i	0.98	1.1
COc1cccc(C2C3=C(CCCC3=O)Nc3nc4ccccc4n32)c1OC (stereo unspecified)	9	8%	7	.	1.1	5*
COc1ccc(C)cc1NCc1cccc(OC)c1OC	0	6%	47*	i	1	1
O=C(NCc1ccco1)Nc1ccc2nsnc2c1	0	4%	5	.	1	2.4*
CCOc1cc(NC(=O)c2ccco2)c(OCC)cc1NC(=O)CCc1ccc(OC)cc1	16	4%	0	+[fluoresces]	1	2.1*
COC(=O)C1=CN(CCCN2CCCC2=O)C=C(C(=O)OC)C1c1ccccc1C(F)(F)F	7	7%	7	.	1	2.2*
CN(C)CCN(C)Cc1ccc2c(c1)Cc1ccccc1-2	0	1%	4	i	1	1.1
O=C(Nc1cccc(F)c1)c1ccc2c(c1)OCO2	8	4%	18	i	1	1.1
CN(C)C(=O)c1c(-c2ccccc2)oc2ccc(O)cc12	0	3%	5	.	1.1	2.2*
Cc1nc(N)c(C#N)c(-c2ccccc2)c1C	0	3%	7	i	1.1	1.3
CCOC(=O)C1CCN(C(=O)c2ccc(Cl)c(NC3=NC4CS(=O)(=O)CC4S3)c2)CC1 (stereo unspecified)	0	3%	9	i	1	1
CN(Cc1ccco1)C(=O)C1CCC(=O)N1Cc1ccc(F)cc1 (stereo unspecified)	7	3%	3	i	0.99	1.1
Cc1cc(C)n2cc(CSCc3ccco3)nc2n1	19	5%	0	i	0.98	1.4
CN(C)CCSc1nnc(-c2ccccc2)o1	5	18%	5	+	1	1.2
SMILES	PMK inhibit	NADH enzymes	MK inhibit	DPM-DC inhibit	A340 absorber	Autofluor 339
Cc1cccc(C(=O)Nc2ccccc2C(=O)OCc2c(C)noc2C)c1	20	21%	42*	i	1	1.3
CNC(=O)C1CC(=O)N(Cc2ccc3c(c2)OCO3)C(=Nc2ccc(OC)cc2)S1 (stereo unspecified)	27*	9%	0	i	1	1.1
O=C(CCCn1c(=O)c2sccc2n(Cc2cc(=O)n3ccccc3n2)c1=O)NCc1ccco1	1	3%	2	i	1	1.6
Cc1n[nH]c(C)c1N1C(=O)c2cccc3c(N4CCCCCC4)ccc(c23)C1=O	32*	12%	5	i	1	1.1
COc1ccc(-c2nc(N3CCCC3)nc3nn4c(C)cc(C)nc4c23)cc1	18	10%	0	i	1	2.2*
Cc1cccc(NC(=O)c2cnc3sccn3c2=O)c1	1	5%	6	i	1.2	1
O=C(COC(=O)c1ccco1)NC1CCCCC1	25*	8%	0	i	1	1
CCc1c(C)c(C#N)c2nc3ccccc3n2c1-n1nc(C)cc1C	5	2%	0	i	1	1.2
Cc1cc(N2CCN(C)CC2)nc2ccc(NC(=O)c3ccc(Br)o3)cc12	0	2%	5	i	1.2	1.1
N=c1c(S(=O)(=O)c2ccc(Cl)cc2)cc2c(=O)n3ccccc3nc2n1CCN1CCOCC1	0	0%	.	.	1	5*
CCCCNC(=O)c1cccc(C(=O)NCCCC)c1	6	5%	10	i	1	1.1
CC(C)c1nc(NCC2CCCO2)c(C#N)c2c1COC(C)(C)C2 (stereo unspecified)	6	3%	2	+[fluoresces]	0.99	2.4*
CNc1nc2sc3c(c2c(=O)n1C)CC(C)(C)SC3	2	5%	6	i	1	2.2*
CC1CCN(C(=O)c2cc3ccccc3o2)CC1	6	3%	2	i	1	1.1
CCN(CC)c1nc2ccccc2n2cnnc12	18	18%	3	+	1.1	1.1
CC1CCN(S(=O)(=O)c2ccc(NC(=O)CSc3nnnn3C)cc2)CC1	15	4%	10	i	0.99	1
O=C1Nc2ccc(S(=O)(=O)N3CCCCCC3)c3cccc1c23	11	8%	4	.	1.1	2.1*
O=C1NC(=S)SC1=C1CCCCCC1	18	15%	15	i	1.2	0.93
CC(=O)/C=C(\C)NCCNc1c(F)c(F)c(CO)c(F)c1F	13	4%	0	i	1	1.1
CC(C)NC(=O)c1cc2c(-c3ccc(Cl)cc3)nn(C)c2s1	9	9%	5	i	1.1	1.6
COc1ccc(CN2CCN(C(=O)c3ccco3)CC2)cc1OCc1ccccc1	7	20%	52*	i	1.1	1.1
CCN(CC)CCN1C(=O)c2ccccc2NC1c1cc(OC)c(OC)c(OC)c1 (stereo unspecified)	2	2%	1	.	1	2.3*
Cc1cc(C)n(-c2ccc(C(=O)Nc3nc4ccccc4s3)cc2)n1	13	10%	6	i	1	3.3*
Nc1nc2n(n1)C(c1cccs1)CC(c1ccc(F)cc1)N2 (stereo unspecified)	6	2%	1	i	1	1.1
